outcome, max response and Potency data for 25 compounds are collected here from PubChem BioAssay (NCATS).

“And” between values parts separate entries of the source, which are not always exact repeats. Identical values can stand only once. Records with an inconclusive call do not appear. The source made the active and inactive calls. Unless noted, calls come from the whole dose curve; as a rule, active = well fitted curve in the direction sought with a large enough effect; inconclusive = small, poorly fitted or top-dose-only effect, or another doubt; inactive = no such curve, though single readings can be large; an effect the other way counts as inactive or inconclusive.

A short description of test [1]: qHTS assay for small molecule agonists of the antioxidant response element (ARE) signaling pathway measured by Nrf2-dependant transcriptional activity (AID 720636; active = well fitted curve in the direction sought with a large enough effect in the repeat runs; an effect the other way counts as inactive or inconclusive;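 note: HepG2 cells with an ARE-driven luciferase reporter; % of control where 0% means no effect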). The method in brief: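 Cells: ARE-luc HepG2 with Nrf2-responsive luciferase. Medium contained 1% dialyzed FBS. Compound exposure lasted 16 hr at 37 C and 5% CO2, followed by ONE-Glo luciferase detection.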
In general terms: qHTS replaces the single test concentration by a dilution series.

Test [2] in a line: qHTS assay for small molecule antagonists of the retinoid-related orphan receptor gamma (ROR-gamma) signaling pathway - cell viability counter screen (AID 720652; active = well fitted curve in the direction sought with a large enough effect in the repeat runs; an effect the other way counts as inactive or inconclusive;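 note: CHO reporter cells with doxycycline-induced ROR-gamma expression; series mostly up to about 92 µM; compound exposure lasted 16 hr before ATP read; % is set by controls: 0 for no effect and ±100 for the full control effect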). The method in brief:
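Cytotoxicity is quantified via intracellular ATP (CellTiter-Glo luminescence) in doxycycline-induced CHO ROR response element-luciferase reporter cells treated with compound for 16 hr at 37 C, 5% CO2.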

A short description of test [3]: qHTS assay for small molecule agonists of the antioxidant response element (ARE) signaling pathway measured by Nrf2-dependant transcriptional activity - cell viability counter screen (AID 720653; active = well fitted curve in the direction sought with a large enough effect in the repeat runs; an effect the other way counts as inactive or inconclusive; note: potency is the fitted concentration of half-maximal effect; for max response: % is set by controls: 0 for no effect and ±100 for the full control effect). The settings on record: ARE-bla HepG2 viability, CellTiter-Glo ATP luminescence, 16 h; max response: hits give low values. In a few lines: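 ARE-bla HepG2 cells treated with compounds for 16 h at 37C; this counter screen measures viability as intracellular ATP by CellTiter-Glo luminescence after 30 min at room temperature.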

Test [4] in a line: qHTS Assay for Identifying Gametocytocidal Compounds (AID 743244).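 For max response: % is set by controls: 0 for no effect and ±100 for the full control effect; actives lower the fluorescent signal which means gametocytes are killed.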 Note: potency is the fitted concentration of half-maximal effect. The settings on record: P. falciparum 3D7 stage III-V gametocytes, alamarBlue, 72 h; max response: hits give low values. In a few lines: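 Viability read-out was resazurin reduction (alamarBlue, 24 h) measured at Ex 525/Em 598 nm. Beforehand, late-stage (III-V) 3D7 P. falciparum gametocytes at 20,000 cells/well were incubated with compound 72 h at 37C under 5% CO2.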

Test [5] is described as follows: qHTS assay for cell viability of HEK293 cells (AID 743288). Note: % is set by controls: 0 for no effect and ±100 for the full control effect; nearly all actives have a fitted effect of over 50% in size. The settings on record: ATP luminescence (CellTiter-Glo), 18 h, hits give low values. The method in brief: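 Total intracellular ATP, measured with a luciferase-coupled reagent, indicates the number of viable HEK293 cells. Exposure to test chemicals lasts 18 h at 37 C in 1,536-well format at 2,000 cells/well.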

A short description of test [6]: qHTS assay for cell viability of the p53RE-bla HCT-116 cell line (AID 743292). Note: % is set by controls: 0 for no effect and ±100 for the full control effect; nearly all actives have a fitted effect of over 55% in size. In a few lines: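 HCT-116 p53RE-bla cells seeded 4,000/well; 5 h at 37 C; compound (DMSO) added; 16 h at 37 C; CellTiter-Glo added, 30 min RT; luminescence read.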
A short description of test [7]: qHTS assay for measurement of the activity of small molecule inhibitors on Zika virus induced Caspase-3 activity in human iPSC derived neural progenitor cells (hNPCs) (AID 1224857). Note: % of control where 0% means no effect; nearly all actives have a fitted effect of over 65% in size. The method in brief: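 Percent inhibition of virus-induced caspase-3/7 luminescence (Caspase-Glo), scaled between uninfected cells and Zika-infected cells. hNPCs received compound 1 hr before ZIKV at 2 FFU/cell, with 6 hours infection at 37 C.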

Test [8] is described as follows: qHTS assay for measurement of the activity of small molecule inhibitors on Zika virus induced Caspase-3 activity in human astrocytoma cells (AID 1224859).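 Note: plate controls were ZIKV-infected untreated cells for no effect and uninfected cells for full effect.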 The method in brief:
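Luminescent caspase-3/7 read-out (30 min reagent, room temperature) in human SNB-19 cells infected 6 h with ZIKV (2 FFU/cell) after 1 h compound pre-incubation; Data were normalised to uninfected and infected wells.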

Test [9] can be described thus: P-glycoprotein substrates identified in KB-8-5-11 adenocarcinoma cell line, qHTS therapeutic library screen (AID 1346987). Note: nearly all actives have a fitted effect of over 65% in size. Note: potency is the fitted concentration of half-maximal effect. The method in brief:
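P-gp-mediated resistance screen: KB-8-5-11 cells treated 72 h with compounds in dose-response. CellTiter-Glo viability.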

Test [10] in a line: P-glycoprotein substrates identified in KB-3-1 adenocarcinoma cell line, qHTS therapeutic library screen (AID 1346986). Note: nearly all actives have a fitted effect of over 60% in size. In a few lines: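 Compounds were tested in dose-response against KB-3-1 and KB-8-5-11 cells at 37 degree C for 72 h, and viability was measured by luminescence. AC50 values came from curve fitting with class-based activity calls.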
In test [11] the target is T1, Hexokinase-4 (Homo sapiens) + Glucokinase regulatory protein (Homo sapiens) (UniProt P35557+Q14397). Description: qHTS assay for inhibitors of recombinant human GCK-GKRP interaction: Diaphorase-coupled assay (AID 743205). The method in brief: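 A kinetic fluorescence read (Ex 525/Em 590 nm, every minute for 30 minutes) tracked resorufin from a G6PDH-diaphorase coupled GCK reaction. It contained 10 nM GST-GCK, 10 nM FLAG-GKRP, 5 mM glucose, 0.4 mM ATP in Hepes pH 7.6. Normalized to with/without-enzyme DMSO controls.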

The target of test [12] is T1, Hexokinase-4 (Homo sapiens) + Glucokinase regulatory protein (Homo sapiens). Description: qHTS assay for inhibitors of recombinant human GCK-GKRP interaction: ADP-Glo assay (AID 743206).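 Note: plate controls were DMSO plus enzyme for no effect and no enzyme for full effect.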 The method in brief: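 GST-GCK and FLAG-GKRP (15 nM each in the dispensed mix, with 2 uM S6P) react with 0.4 mM ATP and 5 mM glucose (final) in Hepes pH 7.6 for 60 min at room temperature. ADP is measured by ADP-Glo luminescence.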

Test [13] has the same target. Description: qHTS assay for inhibitors of recombinant human GCK-GKRP interaction: HTRF assay (AID 743207).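 Note: 0% = DMSO with GCK present and -100% = DMSO wells lacking GCK.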 In a few lines: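 After 60 min equilibration at room temperature with anti-FLAG XL665 and anti-GST antibodies, FRET ratio (665/615 nm, excitation 320 nm) was read. Proteins: GST-GCK and FLAG-GKRP, each 5 nM, plus 2 uM S6P, pH 7.1 buffer; GCK-free wells define minimum signal.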

The target in test [14] is Atrial natriuretic peptide receptor 1 (Homo sapiens) (UniProt P16066). Description: Natriuretic polypeptide receptor (hNpr1) antagonism - Pilot screen (AID 1347049; calls by dose curve;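 note: agonist-evoked cGMP luminescence read 20 min after hNppA addition; series mostly up to about 58 µM; % is set by controls: 0 for no effect and ±100 for the full control effect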). In a few lines:
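HEK293 cells expressing hNpr1 and GloSensor cGMP luciferase, 1500/well, loaded with 2% GloSensor reagent 2 h, compound 30 min at room temperature; luminescence read before and 20 min after 0.1 nM hNppA stimulation.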

T1 sequence (P35557 whole entry, looked up): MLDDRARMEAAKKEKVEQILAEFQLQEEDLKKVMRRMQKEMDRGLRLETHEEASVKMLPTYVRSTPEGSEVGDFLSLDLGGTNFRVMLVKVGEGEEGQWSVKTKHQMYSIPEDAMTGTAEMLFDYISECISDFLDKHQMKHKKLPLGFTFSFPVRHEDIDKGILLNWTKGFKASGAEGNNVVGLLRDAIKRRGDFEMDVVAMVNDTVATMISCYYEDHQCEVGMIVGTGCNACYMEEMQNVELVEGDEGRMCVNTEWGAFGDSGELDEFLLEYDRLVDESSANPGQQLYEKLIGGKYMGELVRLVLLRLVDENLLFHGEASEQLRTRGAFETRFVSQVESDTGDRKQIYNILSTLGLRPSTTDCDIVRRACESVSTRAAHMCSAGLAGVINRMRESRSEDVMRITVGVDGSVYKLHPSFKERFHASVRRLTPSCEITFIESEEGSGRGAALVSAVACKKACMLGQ
T1 sequence (Q14397 whole entry, looked up): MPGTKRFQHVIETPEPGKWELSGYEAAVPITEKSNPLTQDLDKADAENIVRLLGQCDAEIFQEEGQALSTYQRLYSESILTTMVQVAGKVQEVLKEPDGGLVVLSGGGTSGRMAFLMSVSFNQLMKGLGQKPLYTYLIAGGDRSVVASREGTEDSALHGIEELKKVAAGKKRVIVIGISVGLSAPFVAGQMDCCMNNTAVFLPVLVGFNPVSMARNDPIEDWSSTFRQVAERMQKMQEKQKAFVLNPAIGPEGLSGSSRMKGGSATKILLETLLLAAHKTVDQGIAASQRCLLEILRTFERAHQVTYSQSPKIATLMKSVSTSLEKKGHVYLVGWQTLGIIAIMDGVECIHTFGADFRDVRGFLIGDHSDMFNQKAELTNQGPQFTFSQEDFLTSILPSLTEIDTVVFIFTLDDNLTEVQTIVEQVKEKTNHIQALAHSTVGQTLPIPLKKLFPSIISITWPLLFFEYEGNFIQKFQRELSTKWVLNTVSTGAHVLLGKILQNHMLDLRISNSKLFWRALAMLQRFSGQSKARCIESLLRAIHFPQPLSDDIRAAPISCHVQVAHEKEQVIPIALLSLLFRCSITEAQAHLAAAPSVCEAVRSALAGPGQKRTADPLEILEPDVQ
Atrial natriuretic peptide receptor 1 (Homo sapiens), sequence (P16066 whole entry, looked up): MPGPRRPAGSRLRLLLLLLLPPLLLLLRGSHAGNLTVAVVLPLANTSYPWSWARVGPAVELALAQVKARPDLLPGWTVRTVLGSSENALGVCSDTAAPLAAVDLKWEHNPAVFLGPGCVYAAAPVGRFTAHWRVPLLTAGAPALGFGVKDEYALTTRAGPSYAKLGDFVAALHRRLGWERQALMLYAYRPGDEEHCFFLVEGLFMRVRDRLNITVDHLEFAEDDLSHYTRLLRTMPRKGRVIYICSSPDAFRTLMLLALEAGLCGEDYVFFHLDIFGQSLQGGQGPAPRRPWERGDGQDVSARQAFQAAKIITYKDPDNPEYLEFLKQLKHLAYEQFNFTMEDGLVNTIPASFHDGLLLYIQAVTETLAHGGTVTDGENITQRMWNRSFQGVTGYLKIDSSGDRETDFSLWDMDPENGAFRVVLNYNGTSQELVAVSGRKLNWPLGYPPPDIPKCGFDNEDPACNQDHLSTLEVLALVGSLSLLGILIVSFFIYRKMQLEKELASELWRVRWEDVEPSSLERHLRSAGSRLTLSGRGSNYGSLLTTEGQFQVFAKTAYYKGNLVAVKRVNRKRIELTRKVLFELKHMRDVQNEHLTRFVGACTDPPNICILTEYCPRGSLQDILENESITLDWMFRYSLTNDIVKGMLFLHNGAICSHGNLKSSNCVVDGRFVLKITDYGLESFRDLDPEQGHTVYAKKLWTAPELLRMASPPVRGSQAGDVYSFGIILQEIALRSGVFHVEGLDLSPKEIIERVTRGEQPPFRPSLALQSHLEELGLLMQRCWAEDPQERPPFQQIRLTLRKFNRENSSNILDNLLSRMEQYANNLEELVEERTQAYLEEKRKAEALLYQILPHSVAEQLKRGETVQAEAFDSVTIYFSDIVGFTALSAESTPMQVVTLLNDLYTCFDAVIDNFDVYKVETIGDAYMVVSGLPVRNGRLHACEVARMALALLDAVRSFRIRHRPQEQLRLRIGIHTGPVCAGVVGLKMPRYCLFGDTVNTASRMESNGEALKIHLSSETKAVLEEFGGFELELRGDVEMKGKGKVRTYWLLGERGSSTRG

On to `Oc1ccccc1`, for which the compound was classed as inactive in [1], in test [2] and in test [8]. The max response is -6.78% (inactive) and -2.25% (inactive) and 3.75% (inactive) in test [3]; 2.14% (inactive) in test [4]; -3.62% (inactive) and -6.12% (inactive) and 4.72% (inactive) in test [5]. The Potency entry in [6], in test [7] and in test [9] was “inactive” throughout.

As to `C[N+]1(CC2COC(c3ccccc3)(c3ccccc3)O2)CCCCC1` (stereo unspecified), the Potency entry in test [7] and in test [9] was “inactive” throughout. The compound was classed as inactive in test [8].

Consider `CCOC(=O)c1ccc(NC(=O)CN2CCCCC2)cc1`, for which the max response in [4] is 11.1% (inactive). The Potency result in test [7] and in test [10] was “inactive” throughout. In test [8], the compound was classed as inactive.

Consider `CC[N+](CC)(CC)CCOC(=O)C(C1CCCC1)C1CCCC1`, for which the Potency result in [7] and in test [9] was “inactive” throughout. Moreover, in test [8], the compound was called inactive.

As for `CC(=O)O[C@@H]1C(=O)O[C@@H]2[C@H]1OC(=O)[C@@H]2OC(C)=O`, the max response in [4] is 14.5% (inactive). Also, the Potency result in [7] and in test [10] was “inactive” in each case. For the same compound, in test [8], the compound was classed as inactive.

Take `CN(C)C(=O)CNC(=O)Cc1ccccc1`: in test [4], the max response is 15% (inactive). Besides, the Potency result in test [7] and in test [10] was “inactive” throughout. The compound was called inactive in test [8].

For the compound `COc1ccccc1N1CCN(CCN2C(=O)CC3(CCCC3)CC2=O)CC1`, the result in [11], in test [12], in [13] and in test [8] was inactive. Moreover, the max response in test [4] was 21.4% (inactive). In addition, the Potency result in [7], in test [9] and in test [14] was “inactive” each time.

In the case of `COc1cc(C=O)ccc1O`, the compound was classed as inactive in [1], in [2] and in [8]. The max response is -6.02% (inactive) and -3.47% (inactive) in test [3]; 16.9% (inactive) in test [4]; -1.87% (inactive) and -5.65% (inactive) in test [5]. The Potency entry in test [6], in [7] and in [9] was “inactive” in each case.

For the compound `O=C(O)c1ccccc1Nc1cc(Cl)ccc1C(=O)O`, the Potency entry in test [7] and in test [9] was “inactive” throughout. Moreover, in test [8], the outcome was inactive.

For the compound `O=C(Oc1ccccc1)c1ccccc1O`, the call in [1], in [2] and in test [8] was inactive. Moreover, the max response in test [3] is -7.62% (inactive) and 5.57% (inactive); in [4], 7.75% (inactive); in test [5], 1.49% (inactive) and 4.97% (inactive). Further, the Potency entry in [6], in [7] and in [9] was “inactive” throughout.

Regarding `CO[C@]1(NC(=O)CSC(F)F)C(=O)N2C(C(=O)O)=C(CSc3nnnn3CCO)CO[C@H]21`, the max response in test [4] is 19.9% (inactive). In addition, the Potency result in test [7] and in test [10] was “inactive” in each case. In test [8], the call was inactive.

Consider `CC(C(=O)O)c1ccc(/C=C2\CCCCC2=O)cc1` (stereo unspecified), for which, in [4], the max response was -9.38% (inactive). Besides, the Potency entry in test [7], in test [10] and in test [9] was “inactive” throughout. Moreover, in [8], the compound was classed as inactive.

With `Nc1c2ccccc2nc2ccccc12`, the compound was classed as inactive in test [1], in test [2] and in [8]. The Potency was 31.6 µM (active) in [3], 10 µM (active) in test [4] and 13 µM (active) in [9]. Also, the Potency entry in test [6] and in test [7] was “inactive” each time.

As to `COc1cc(C(=O)OC(COCCC(C)C)CN2CCOCC2)cc(OC)c1OC` (stereo unspecified), in test [4], the max response is 4.25% (inactive). Also, the Potency entry in [7], in test [10] and in test [9] was “inactive” in each case. Also, the outcome in test [8] was inactive.

In the case of `CCOc1ccc(NS(=O)(=O)c2ccc(N)cc2)nn1`, the Potency result in test [7] and in [9] was “inactive” throughout. The result in test [8] was inactive.

On to `CC(=O)OCC(=O)Nc1cc(C#N)cc(NC(=O)COC(C)=O)c1Cl`, for which, in [4], the max response is -6.24% (inactive). Also, the Potency entry in test [7], in test [10] and in test [9] was “inactive” throughout. The compound was classed as inactive in [8].

As to `Cc1nn(-c2ccccc2)c(C)c1/C=N/N1CCN(Cc2ccccc2)CC1`, the outcome in test [11], in test [12], in test [13] and in test [8] was inactive. Also, in test [4], the max response was 1.48% (inactive). Further, the Potency entry in [7], in test [9] and in [14] was “inactive” each time.

On to `CN(CC1(C)CCCO1)S(=O)(=O)c1ccc(Cl)c(S(N)(=O)=O)c1` (stereo unspecified), for which the max response in test [4] was -10.7% (inactive). Further, the Potency result in test [7], in [10] and in test [9] was “inactive” in each case. Besides, in [8], the call was inactive.

With `CC(C)=CCC/C(C)=C/CC/C(C)=C/CCC(=O)OC/C=C(\C)CCC=C(C)C`, the max response in [4] was -4.29% (inactive). The Potency entry in [7] and in [9] was “inactive” each time. Also, in test [8], the call was inactive.

As for `CC(=O)Nc1c(I)c(NC(C)=O)c(I)c(C(=O)O)c1I`, in test [4], the max response was -5.52% (inactive). The Potency result in test [7] and in test [9] was “inactive” throughout. In addition, in test [8], the compound was classed as inactive.

`C[C@@]12CCC[C@H]1[C@@H]1CC[C@H]3C[C@@H](O)CC[C@]3(C)[C@H]1CC2`: in test [4], the max response was 4.41% (inactive). Besides, the Potency entry in [7] and in test [9] was “inactive” throughout. The compound was classed as inactive in test [8].

As to `CC(C)OC(=O)c1cc2c(OCC(O)CNC(C)(C)C)cccc2[nH]1` (stereo unspecified), the max response in test [4] was 0.786% (inactive). In addition, the Potency entry in test [7] and in test [9] was “inactive” throughout. Moreover, the result in test [8] was inactive.

Consider `CC(=O)OCC(=O)[C@@]1(O)CCC2C3CCC4=CC(=O)CC[C@]4(C)C3[C@@H](O)C[C@@]21C` (stereo partly specified), for which the max response in [4] is -8.54% (inactive). For the same compound, the Potency result in [7] and in test [9] was “inactive” throughout. Besides, the compound was called inactive in test [8].

Consider `c1ccc2occc2c1`, for which the compound was called inactive in test [2] and in test [8]. Also, the max response was 3.88% (inactive) and -20.4% (inactive) and 16.8% (inactive) in test [3]; -7.52% (inactive) in [4]; -2.02% (inactive) and -29.2% (inactive) and -7.14% (inactive) in test [5]. The Potency entry in [6], in test [7] and in [9] was “inactive” in each case.

On to `CC(C)(C)c1nnc(NS(=O)(=O)c2ccccc2)s1`, for which the max response in test [4] is 0.521% (inactive). The Potency result in test [7] and in test [9] was “inactive” throughout. Further, in test [8], the call was inactive.
